# BAZ2B inh = inhibitors of human BAZ2B bromodomain. AlphaScreen BAZ2B-H3K14Ac peptide displacement. Potency, µM (top dose mostly 114 µM), for the others: at the top dose activity change, negative = inhibition, usual class: inhibitors. hit rate 4.4% among 360,000; also: % is scaled to controls: 0 for no effect and ±100 for the full control effect; nearly all actives have a fitted effect of over 60% in size
#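 Protein-peptide AlphaScreen: BAZ2B 50 nM, b-H3K14Ac 50 nM, 1x PBS pH 7.4 + 0.01% Tween-20. Preincubation 30 min RT; cpd 30 min RT (top 110 uM); beads 20 min RT, light-protected.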
# Sfp PPTase inh = inhibitors of Bacillus subtilis Sfp phosphopantetheinyl transferase; AID 1490; Biochemical Sfp PPTase activity, qHTS; Potency, µM, inactives show largest response in the series, negative = inhibition, most hits filed as inhibitors; hit rate 3.5% among 310,000;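 also: the enzyme is Sfp with the accession as filed and its product quenches rhodamine fluorescence; 0% = enzyme reaction without inhibitor and -100% = no enzyme wells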
#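 Fluorescence-quenching assay: 15 nM Sfp-PPTase preincubated 15 min at room temperature with compound, then 5 uM rhodamine-CoA and 12.5 uM BHQ-2-labelled YbbR peptide added. Fluorescence (ex 525/em 598 nm) read at start and after 30 min; difference gives rate.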
# JMJD2A Tudor inh = JMJD2A Tudor domain (human) inhibition. AlphaScreen JMJD2A-Tudor / H3K4me3 peptide binding. hit rate 4.4% among 390,000. Potency, µM (highest dose often 114 µM), for inactives: top-dose activity change, negative = inhibition, hits mostly inhibitors; also: % is scaled to controls: 0 for no effect and ±100 for the full control effect; nearly all actives have a fitted effect of over 50% in size
# Target sequence (O75164 whole entry, looked up, the tested form may be a part): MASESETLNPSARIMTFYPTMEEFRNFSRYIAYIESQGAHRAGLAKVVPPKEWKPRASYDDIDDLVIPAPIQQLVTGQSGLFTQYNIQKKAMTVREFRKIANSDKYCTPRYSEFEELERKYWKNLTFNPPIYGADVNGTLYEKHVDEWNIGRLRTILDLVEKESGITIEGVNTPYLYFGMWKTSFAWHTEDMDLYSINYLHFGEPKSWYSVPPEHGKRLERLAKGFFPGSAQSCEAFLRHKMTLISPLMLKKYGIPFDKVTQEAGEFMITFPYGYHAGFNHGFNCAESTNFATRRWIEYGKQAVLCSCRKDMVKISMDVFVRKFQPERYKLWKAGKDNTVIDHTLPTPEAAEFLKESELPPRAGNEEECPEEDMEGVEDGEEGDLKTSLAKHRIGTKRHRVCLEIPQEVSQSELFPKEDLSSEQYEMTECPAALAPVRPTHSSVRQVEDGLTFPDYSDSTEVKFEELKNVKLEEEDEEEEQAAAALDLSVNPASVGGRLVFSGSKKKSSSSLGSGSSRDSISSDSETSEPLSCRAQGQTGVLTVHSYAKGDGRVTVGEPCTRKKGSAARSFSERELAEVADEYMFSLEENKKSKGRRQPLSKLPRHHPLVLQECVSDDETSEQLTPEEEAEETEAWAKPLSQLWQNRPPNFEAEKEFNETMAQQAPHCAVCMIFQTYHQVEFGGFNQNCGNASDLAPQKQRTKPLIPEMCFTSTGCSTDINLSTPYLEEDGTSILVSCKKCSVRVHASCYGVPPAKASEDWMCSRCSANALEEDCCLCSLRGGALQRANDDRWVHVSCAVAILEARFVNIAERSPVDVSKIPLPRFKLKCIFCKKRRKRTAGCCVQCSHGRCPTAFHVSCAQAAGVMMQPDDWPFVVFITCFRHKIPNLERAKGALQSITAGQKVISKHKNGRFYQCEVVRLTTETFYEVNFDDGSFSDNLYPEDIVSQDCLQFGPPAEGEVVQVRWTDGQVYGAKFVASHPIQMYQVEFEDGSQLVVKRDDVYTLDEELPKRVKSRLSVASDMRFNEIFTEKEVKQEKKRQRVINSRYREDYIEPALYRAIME
# G9a block = G9a (human) methyltransferase inhibition; G9a H3K9 monomethylation, AlphaScreen, 2 h; Potency, µM (titrated, usually from 102 µM), for the others: at the highest dose activity, negative = inhibition, most hits filed as inhibitors; hit rate 8.8% among 350,000; AID 504332; also: % is scaled to controls: 0 for no effect and ±100 for the full control effect; nearly all actives have a fitted effect of over 75% in size
#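 Quantitative HTS format: methyltransferase activity on a biotin-tagged H3K9 peptide is measured by AlphaScreen, using a rabbit anti-monomethyl-H3K9 antibody with streptavidin donor and anti-IgG acceptor beads. Final levels are 20 nM enzyme, 500 nM peptide, 20 uM SAM; 2 h RT.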
# HP1b chromo inh = inhibitors of HP1-beta chromodomain binding to methylated histone tails. P83916. AlphaScreen HP1-beta / biotin-H3K9me3 peptide binding. Potency, µM (titrated, usually from 114 µM), inactives show top-dose activity change, negative = inhibition, hits mostly inhibitors. hit rate 0.56% among 390,000; also: nearly all actives have a fitted effect of over 70% in size
#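 HP1-beta protein (50 nM final) preincubated 30 min at room temperature with biotinylated H3(1-18)K9me3 peptide (50 nM) in PBS pH 7.4, 0.01% Tween-20, then compound added for 30 min. AlphaScreen streptavidin donor/nickel chelate acceptor beads (10 ug/mL final), 30 min dark, luminescence read.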
# The depositor's hits bear a star; ? = inconclusive; nt = not tested or not shown; [ ] = another dose, or the depositor's remark. Only some compounds are listed: those with a hit (about 12% of all), similar ones and a draw of the others. Calls follow the shape of the dose curve; as a rule, active = well fitted curve in the direction sought with a large enough effect; inconclusive = small, poorly fitted or top-dose-only effect, or another doubt; inactive = no such curve, though single readings can be large; an effect the other way counts as inactive or inconclusive. Potency is read from the fitted curve at half-maximal effect.
SMILES,BAZ2B inh,Sfp PPTase inh,JMJD2A Tudor inh,G9a block,HP1b chromo inh
Cn1c(=O)c2c(nc(N3CCCCCC3)n2Cc2cccc3ccccc23)n(C)c1=O,?,?,?,-17.3%,?
Nc1ccc2nc(-c3ccccc3)[nH]c2c1,?,-18.7%,-33.6%,-9.9%[59 µM],-2.8%
Cc1csc(NC(=O)CSc2ccc(-c3ccccn3)nn2)n1,7.08µM*,13.9%,22.4µM*,2.7%,13.4%
CCOC(=O)c1ccccc1NC(=O)c1cc2c(s1)-c1ccccc1SC2,74.3%,nt,55.0%,133.4%[59 µM],97.1%
Cc1ccccc1-c1nc(CS(=O)(=O)CC(=O)Nc2cccc(C(F)(F)F)c2)c(C)o1,-8.5%,nt,-24.2%,-2.0%[59 µM],15.0%
CCOC(=O)c1ccc(NC(=O)CCc2ccc(CC)o2)cc1,-34.8%,-9.5%,-26.1%,-8.9%[59 µM],8.2%
O=C(/C=C/c1ccco1)NC(=S)Nc1ccc(Cl)cn1,?,-20.3%,-29.7%,39.8µM*,8.4%
CCCOc1ccc(C(=O)CCN2CCCCC2)cc1,-6.7%,-26.1%,-13.3%,17.8µM*,28.9%
Cc1cccc(S(=O)(=O)Nc2nc3ccccc3nc2Nc2ccc3c(c2)OCO3)c1,?,-13.8%,?,44.7µM*,-16.9%
CCn1c(SCC(=O)N2CCN(c3ccccc3)CC2)nnc1-c1c[nH]c2ccccc12,-26.9%,13.9%,-25.4%,-3.1%[59 µM],19.1%
O=C(Nc1ccccc1)c1cccc(C(=O)Nc2ccccc2)n1,-16.9%,17.4%,-8.3%,-12.4%[12.7 µM],32.1%
COc1ccc2nc(-c3cccc(N)c3)[nH]c2c1,-18.3%,-20.8%,-15.4%,0.5%[59 µM],6.7%
CC(c1ccc(O)cc1)(c1ccc(O)cc1)c1ccc(CCBr)cc1,?,-2.8%,-33.3%,79.4µM*,4.2%
CCc1nnc(NC(=O)CS(=O)(=O)Cc2ccccc2)s1,3.1%,3.0%,-1.4%,-7.3%,-9.7%
CC(C)(C)c1ccc(C(=O)NCCc2csc(-c3ccc(Cl)cc3)n2)cc1,4.6%,nt,-3.2%,2.9%[59 µM],30.3%[57 µM]
Cn1c(=O)c(CCc2ccccc2)nc2cnc(N3CCOCC3)nc21,nt,10.1%,nt,2.3%[0.501 µM],nt
OCCc1ccc(O)cc1,-5.1%,nt,-20.9%,-4.6%[59 µM],12.9%
FC(F)(F)c1ccc(/C=N/N2CCN(Cc3cccc4ccccc34)CC2)cc1,-29.5%[57.1 µM],13.9%,-19.7%[57.1 µM],-12.0%,-1.7%
CCOC(=O)N1CCC(NC(=S)Nc2ccc3nc(N4CCN(C)CC4)cc(C)c3c2)CC1,-16.4%,-2.5%,-15.5%,?,14.6%
COC(=O)[C@@]1(Cc2ccc(OC)cc2)[C@@H]2C(=CC(=O)[C@H]2CC(=O)C(=O)N(C)C)CN1C(=O)c1ccccc1,-35.4%,-1.2%,-14.1%,?,28.1%
Clc1nc(Cl)nc(NCCC2=CCCCC2)n1,56.2µM*,-1.4%,89.1µM*,?,21.5%
CCc1ccc(-c2nc(SCC(=O)NC3CC3)n[nH]2)cc1,10.5%,nt,-6.2%,44.7µM*,2.4%
CCN1CCN(c2cc(C)c3cc(NC(=O)c4cc(OC)c(OC)c(OC)c4)ccc3n2)CC1,?,nt,-26.0%,-13.3%[59 µM],-23.4%
CCCCN(C)CCNC(=S)Nc1ccc2nc(N3CCN(CC)CC3)cc(C)c2c1,-3.9%,11.6%,-17.8%,44.7µM*,-15.4%
O=C(NC1CCCCCC1)C(=O)NC1CC1,?,4.2%,-2.1%,nt,46.1%
SMILES,BAZ2B inh,Sfp PPTase inh,JMJD2A Tudor inh,G9a block,HP1b chromo inh
O=C(Nc1cccs1)OCCN1CCN(Cc2ccccc2)CCC1=O,1.3%,-7.7%,-13.5%,44.7µM*,35.3%
O=[S+]([O-])(c1ccc2c(c1)OCCO2)N1CCN([S+](=O)([O-])c2cc(Cl)ccc2F)CC1,nt,nt,-11.0%,nt,nt
O=C(Nc1ccc(F)cc1)Nc1cc(S(=O)(=O)N2CCOCC2)ccc1N1CCCC1,?,-7.9%,-14.7%,35.5µM*,15.5%
COc1ccc(-c2c(C#Cc3ccc(N(C)C)cc3)c3ccccc3n2C)cc1,nt,nt,56.2µM*,nt,?
COc1cc(NS(=O)(=O)c2ccc(NC(=S)NC(=O)/C=C/c3ccc(OC)c(OC)c3)cc2)ncn1,12.6µM*,-9.3%,-24.1%[11.4 µM],39.8µM*,22.4µM*
O=C(O)c1ccccc1Nc1ccccc1,-6.0%,25.3%,-23.4%,23.8µM*,20.2%
COc1ccc(NC(=O)C2CCCN(S(=O)(=O)c3ccccc3)C2)c(OC)c1 (configuration not stated),-34.1%,6.8%,-15.1%,18.3%,33.2%
CCOC(=O)N1CCC(NC(=S)Nc2ccc3nc(N4CCN(CC)CC4)cc(C)c3c2)CC1,?,10.4%,-17.6%[11.4 µM],25.1µM*,16.4%
O=C(CCN1CCCCC1)N/N=C/c1c[nH]c2ccccc12,-6.1%,7.7%,-14.0%,?,26.3%
Oc1ccc(C(=S)N2CCCCCC2)cc1,-1.2%[57.1 µM],56.2µM*,-31.7%,31.6µM*,-17.9%
COc1ccc(NC(=O)c2c(NC(=O)COc3ccccc3)sc3c2CCC(C)C3)cc1 (configuration not stated),5.1%,nt,-1.7%,-44.9%[59 µM],23.4%
CCOc1ccc(CN(C)Cc2cc(=O)oc3c(C)c(C)ccc23)cc1OC,nt,nt,-10.7%,nt,27.0%[57 µM]
CCOC(=O)/C(C#N)=C/c1c(Oc2cccc(C)c2)nc2ccccn2c1=O,-19.2%,7.5%,-3.0%,-31.5%,28.5%
COc1cc(/C(C)=N/N2CCN(Cc3ccc(C)cc3)CC2)ccc1O,0.0%,15.0%,-23.5%,10.0%[0.501 µM],8.0%
CCCc1ccc(C2Sc3ccccc3NC3=C2C(=O)c2ccccc23)cc1 (configuration not stated),10µM*,nt,15.8µM*,7.94µM*,?
CCOC(=O)c1sc(NC(=O)CN2CCN(c3ccc(OC)cc3)CC2)nc1C,35.5µM*,4.2%,56.2µM*,39.8µM*,?
Cc1cccn2c(=O)c(/C=C(\C#N)C(N)=O)c(N3CCN(c4cccc(Cl)c4)CC3)nc12,-33.7%,-11.1%,?,22.4µM*,-11.3%
CCc1ccc(/C=C2\SC(=S)N(CCCC(=O)Nc3ccc(C(=O)O)cc3)C2=O)cc1,35.5µM*,-22.9%,50.1µM*,-2.8%,?
